# Reference: PubChem BioAssay AID2685 (National Center for Advancing Translational Sciences (NCATS), 2010)
# Hit rate of the full screen: of about 320,000 compounds, about 2,100 (0.66%) were called active. Roughly 53% stayed inconclusive and do not appear here. The call rests on the fitted dose curve; in most records, active means well fitted inhibition curve with a large enough effect in the signal ratio, with a control signal flat (not every such curve was filed as active); inconclusive means small, poorly fitted or top-dose-only effect, or effect the other way, or a change in a side signal; inactive means flat fitted curve, though single readings scatter; the % refers to the signal ratio. For the sample, actives were picked, then their nearest neighbours and some compounds at random.
# Experiment: qHTS Assay for Lipid Storage Modulators in Drosophila S3 Cells;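 on cell number change: cells counted by Cell Tracker Red CMTPX staining in the red channel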
# Conditions: BODIPY lipid droplet fluorescence, 18-24 h, cells fed with added oleic acid; cell number change: measured here: cell count max response; series mostly up to 46.1 µM
# In short: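 Drosophila S3 cells loaded with oleic acid (400 uM, as added) and compounds at several concentrations; lipid droplets imaged by 488-nm laser-scanning cytometry, 500–530 nm intensity and object ratio to cell channel. Percent activity normalized to 20 uM Triacsin C.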
# Potency means the concentration at half of the fitted maximal effect.
Structure (SMILES),Potency,cell number change [%]
O=[N+]([O-])c1cccc(OCCN2CCC(Cc3ccccc3)CC2)c1,inactive,10.2
c1ccc(Cc2ccc(OCCn3ccnc3)cc2)cc1,3.66 µM (active),-8.07
O=C(NNC(=O)c1ccccc1O)c1ccc(NS(=O)(=O)c2ccc(F)c(F)c2)cc1,inactive,6.77
Cc1cccc(-n2ncc3c2CCCC3NC(=O)CN2CCCC2=O)c1C (stereo not drawn),inactive,-2.49
Cc1cc2[nH]c(=O)c(=O)[nH]c2cc1S(=O)(=O)Nc1cccc(C)c1C,inactive,-1.15
O=C(N/N=C/c1ccc([N+](=O)[O-])cc1)c1ccc2nc[nH]c2c1,inactive,-15.6
CC(=O)Nc1ccc(C(=O)Nc2nc(-c3ccccn3)cs2)cc1,inactive,
O=C(Nc1nc2ccccc2s1)C1CC(=O)N(c2ccc(Br)cc2)C1 (stereo not drawn),inactive,1.03
CCCCC(Sc1nc(N)c(NC(=O)c2ccco2)c(=O)[nH]1)C(=O)O (stereo not drawn),inactive,-24.3
O=C(O)CC(NC(=O)c1ccco1)c1ccco1 (stereo not drawn),inactive,3.18
CCOC(=O)c1sc(NC(=O)c2ccoc2C)c(C(N)=O)c1C,0.731 µM (active),-15.9
COC(=O)C(Cc1ccccc1)NC(=O)CNC(=O)c1sc2ccccc2c1Cl (stereo not drawn),1.84 µM (active),-4.58
O=C(Cc1ccccc1)NC1CCN(C(=O)NCc2ccccc2)CC1,inactive,-0.661
COc1ccccc1NS(=O)(=O)c1cccc(C(=O)NNC(=O)C(NC(N)=O)C(C)C)c1 (stereo not drawn),inactive,-2.91
CCN(CC(=O)Nc1ccccc1OC)C(=O)C1CCC1,inactive,0.934
CCCCn1c(-c2ccsc2)nc2c1c(=O)[nH]c(=O)n2CCC,inactive,26
Cc1nc2ccc(NC(=S)NC(C)C)cc2nc1C,inactive,-1.16
CCSc1nc2ccccc2n1CCC(=O)O,inactive,
COc1ccc(OC)c(S(=O)(=O)Nc2ccc3oc(C)c(C(C)=O)c3c2)c1,inactive,-9.21
CC(C)(C)c1ccc(NC(=O)c2cc[n+]([O-])cc2)cc1,inactive,27.8
CC(C)c1c(C(=O)N/N=C/c2ccccc2OCc2c(F)cccc2Cl)nnn1-c1nonc1N,inactive,
COC(=O)C(C)N(C(=O)c1cccc(Cl)c1)c1c(C)cccc1C (stereo not drawn),inactive,
Cc1c(C(=O)NCc2ccc3c(c2)OCO3)oc2ccc(S(=O)(=O)N3CCCC3)cc12,inactive,-21.4
Cc1ccc(S(=O)(=O)CC(=O)N2CCCC2)cc1,inactive,-4.5

Structure (SMILES),Potency,cell number change [%]
CC(C)(C)C(=O)c1sc2nc(-c3cccs3)cc(C(F)(F)F)c2c1N,inactive,-8.91
O=C(CSc1ncccn1)Nn1cnnc1,7.31 µM (active),-0.567
N#Cc1cncc(-c2ccc3c(c2)OCCOCCOCCOCCOCCO3)n1,inactive,3.78
Cc1cccn2c(=O)c3cc(C(=O)NCCCN4CCCC4=O)n(C)c3nc12,inactive,
CCN(C(=O)COC(=O)c1cc(=O)c2ccccc2o1)c1c(N)n(Cc2ccccc2)c(=O)[nH]c1=O,inactive,
CC1=C(C(=O)OC(C)C)C(c2ccccc2)NC(=O)N1C (stereo not drawn),inactive,
Cc1ccc(NS(=O)(=O)c2cc(C(=O)O)ccc2Cl)c(C)c1,inactive,-3.54
COc1ccc(/C=C(\C#N)C(=O)NCc2ccccc2)cc1,inactive,-4.49
COC(=O)[C@@H](NC(=O)NCc1ccccc1F)C(C)C,25.9 µM (active),-6.12
Cc1ccc(-n2c(C)cc(/C=N/NC(=O)c3ccncc3)c2C)cc1C,inactive,
Cc1ccsc1CNC12CC3CC(CC(C3)C1)C2,inactive,10.4
Cc1nnc(-c2cccc(C(F)(F)F)c2)nc1N1CCOCC1,inactive,
O=c1oc(-c2cc3ccccc3o2)nc2sc3c(c12)CCCC3,inactive,-5.74
COc1ccc(NC(=O)NCCCCc2ccccc2)cc1,inactive,-11.6
CCn1cc([N+](=O)[O-])c(C(=O)N2CCCCCC2)n1,inactive,11.5
COc1ccc(/C=C(\C#N)c2nc3ccc(C)cc3[nH]2)cc1Oc1ccc(C(F)(F)F)cc1[N+](=O)[O-],8.2 µM (active),
O=C(CSc1nnc(-c2ccco2)n1-c1ccccc1)N1CCOCC1,inactive,
Cc1ccc(OCc2ccc(C(=O)NCC3CCCO3)cc2)cc1C (stereo not drawn),10.3 µM (active),-8.64
CCOc1ccc(NS(=O)(=O)c2ccc(C(=O)N3CC(C)OC(C)C3)cc2)cc1 (stereo not drawn),25.9 µM (active),-12.2
Cc1cccc(C(=O)N2CCN(c3ncnc4c3cnn4-c3ccccc3)CC2)c1,inactive,-21.5
O=C(NCc1ccc(F)cc1)C1CC(=O)N(CCc2ccccc2)C1 (stereo not drawn),inactive,15.8
COc1ccc(C)cc1NC(=O)CSc1nc2scc(C)c2c(=O)[nH]1,inactive,10.8
CC(=O)c1ccc(OCC(=O)OCC(=O)Nc2sccc2C(N)=O)cc1,3.66 µM (active),-10.9
CCCNC(=O)Cn1c(=O)n(CC(=O)N2CCCCC2)c(=O)c2sccc21,inactive,-0.943

Structure (SMILES),Potency,cell number change [%]
CCCN(CC(=O)Nc1ccccc1C)C(=O)c1ccc(N2CCCCC2)c([N+](=O)[O-])c1,inactive,-25
CC(C)NC(=O)C(OC(=O)c1ccccc1)C(OC(=O)c1ccccc1)C(=O)O (stereo not drawn),inactive,7.86
COc1ccc(S(=O)(=O)N(C)CC(=O)N2CCC(C(N)=O)CC2)cc1,14.6 µM (active),-9.84
O=C(c1ccc(Cl)c(F)c1F)N1CCCC1,inactive,
CC(=O)N1c2ccccc2NC2=C(C(=O)CCC2)C1c1ccc(F)cc1 (stereo not drawn),inactive,1.82
CCCCNC(=O)C1CCN(S(=O)(=O)c2cnc[nH]2)CC1,18.4 µM (active),-1.76
COc1ccc(CC(NC(C)=O)C(=O)NC2CCN(C(=O)c3cccc(Cl)c3)CC2)cc1OC (stereo not drawn),inactive,-1.21
COc1cc(S(=O)(=O)N2CCOCC2)ccc1NC(=O)COC(=O)c1ccccn1,inactive,9.96
COc1cc(C(=O)N2CCN(C(=O)C3CC3)CC2)cc(OC)c1OC,14.6 µM (active),0.295
COc1ccccc1N1CCN(C(=O)c2c(C)cc(=O)oc2C)CC1,inactive,-3.57
COc1cc(C(=O)NC2CC(C)(C)Cc3c2cnn3-c2ccccc2)cc(OC)c1OC (stereo not drawn),inactive,9.79
CCOC(=O)C1CCN(C(=O)c2cc(COc3ccc(OC)c4ccccc34)on2)CC1,inactive,0.306
O=[N+]([O-])c1cccc2c(S(=O)(=O)N3CCCCC3)cccc12,inactive,-7.14
O=S(=O)(N/N=C/c1cn(Cc2ccccc2)c2ccccc12)c1ccccc1,inactive,-19.2
CN(CC1CCCO1)S(=O)(=O)c1ccc(C(=O)Nc2ccc([N+](=O)[O-])cc2)cc1 (stereo not drawn),12.6 µM (active),-17.5
CCc1nnc(NS(=O)(=O)c2ccc(NC(=O)c3ccco3)cc2)s1,inactive,-17.4
COc1cccc(N2C(=NC(=O)CCc3ccccc3)SC3CS(=O)(=O)CC32)c1 (stereo not drawn),inactive,-7.96
COc1cccc(NC(=O)CCc2nnc3ccc(N4CCN(c5cccc(OC)c5)CC4)nn23)c1,9.2 µM (active),-24.5
COc1ccccc1Nc1nnc(SCC(=O)NC2CC2)s1,inactive,-14.3
COC(=O)C1(CCSC)NC(c2ccc(O)cc2)C2C(=O)N(c3ccc4c(c3)OCCO4)C(=O)C21 (stereo not drawn),inactive,9.07
C=CCN1C(=O)C(C(C)CC)NC1=S (stereo not drawn),7.31 µM (active),-18.2
COc1cccc(CN2CCN(C3CCN(c4ccccc4C)CC3)CC2CCO)c1 (stereo not drawn),inactive,-24
CCc1c(C)sc(NC(=O)Cc2ccccc2OC)c1C(=O)N1CCOCC1,inactive,-8.21
Cc1c(CCOC(=O)CC23CC4CC(CC(C)(C4)C2)C3)sc[n+]1CC(=O)c1ccccc1,inactive,-7.33

Structure (SMILES),Potency,cell number change [%]
CS(=O)(=O)Cc1ccc(C(=O)N(CCc2ccccc2)Cc2ccccc2)cc1,inactive,-0.348
O=C(NCc1csc(-c2cccs2)n1)Nc1ccc(C(F)(F)F)cc1,inactive,-0.569
CCC(C)(C)n1nnnc1C(c1ccc(N(C)C)cc1)N1CCN(C2CCCCC2)CC1 (stereo not drawn),inactive,1.78
COCC(C)NC(=O)CCc1nnc(C2(c3ccc(Cl)cc3)CCC2)o1 (stereo not drawn),inactive,7.22
Cc1cccc2cc3c(NC(=O)C(C)(C)C)nn(CC(C)C)c3nc12,inactive,-9.6
CCN(c1ccccc1)S(=O)(=O)c1cc2c(cc1C)n(C)c(=O)c(=O)n2C,8.2 µM (active),-9.51
CC(Oc1ccc2c(-c3ccccc3)cc(=O)oc2c1)C(=O)NCC1CCC(C(=O)O)CC1 (stereo not drawn),inactive,
O=C1O/C(=C\C(=O)N2CCOCC2)c2ccccc21,inactive,1.94
CCc1nc(SCC(=O)NCc2ccco2)c2c(=O)n(C)c(=O)n(C)c2n1,inactive,
COc1ccc(-c2nc(C(=O)NCC3CCCO3)cc3c2[nH]c2ccccc23)cc1 (stereo not drawn),inactive,-11.3
CC(=O)NCCC1CCN(C(=O)C2CCC(=O)N(C3CCCC3)C2)CC1 (stereo not drawn),inactive,0.283
CCOC(=O)C1=C(C)N=c2s/c(=C\c3ccc(OCC(=O)O)c(OC)c3)c(=O)n2C1c1ccc(OC)cc1 (stereo not drawn),inactive,8.11
O=C(COC(=O)c1cccnc1Cl)Nc1cccc(S(=O)(=O)N2CCCCC2)c1,inactive,-11.8
O=S(=O)(Nc1cccc(-n2cnnn2)c1)c1cc(Br)ccc1Br,20.6 µM (active),-10.7
Cc1ccc(-c2csc3ncnc(SCC(=O)c4ccc5c(c4)OCCO5)c23)cc1,5.17 µM (active),-23.9
Cc1c(NC(=O)CSc2nnc(C(C)Oc3ccc(Cl)cc3)n2-c2ccccc2)c(=O)n(-c2ccccc2)n1C (stereo not drawn),inactive,8.96
O=C(c1ccccc1)c1nc2c(n1O)CCCCC2,inactive,
C=Cc1ccc(COC(=O)c2cn(CC)c3nc(C)ccc3c2=O)cc1,inactive,
Cc1ccc(S(=O)(=O)CC(=O)Nc2nc(C(C)(C)C)cs2)cc1,inactive,18.4
COc1ccc(/C=N/NC2=NCCCCC2)cc1,inactive,
Cc1ccccc1CCNC(=O)C1CCCN(c2cnccn2)C1 (stereo not drawn),inactive,-4.78
O=C1CCCN1c1ccc(S(=O)(=O)N2CCCCC2)cc1[N+](=O)[O-],inactive,14.2
O=C(c1ccc(F)cc1)C1CCN(Cc2ccc(F)cc2)CC1,inactive,16.1
